Source: PubChem BioAssay (NCATS)
Inconclusive results are not listed. Calls of active or inactive are those of the source. Unless noted, the rule behind the calls is not given here. Bridge positions count the residues as written; N and C are the ends. Square brackets hold non-standard residues; d marks the D form. Peptide text beside a SMILES is read from it. * marks the point of attachment. Ileψ(thiazoline)Cys = CC[C@H](C)[C@H](N)C1=N[C@H](C(=O)*)CS1; d(aIle) = CC[C@H](C)[C@@H](N)C(=O)O; dOrn = NCCC[C@@H](N)C(=O)O

Columns and labels:
[1] = target: DNA dC->dU-editing enzyme APOBEC-3G (Homo sapiens) (UniProt Q9HC16); experiment: qHTS for inhibitors of Vif-A3G interactions: Validation (AID 588379; active = well fitted curve in the direction sought with a large enough effect; an effect the other way counts as inactive or inconclusive; note: 0% is about no effect); conditions: Vif-A3G protein interaction assay; series mostly up to 46.1 µM
Sequence of DNA dC->dU-editing enzyme APOBEC-3G (Homo sapiens) (Q9HC16 whole entry, looked up): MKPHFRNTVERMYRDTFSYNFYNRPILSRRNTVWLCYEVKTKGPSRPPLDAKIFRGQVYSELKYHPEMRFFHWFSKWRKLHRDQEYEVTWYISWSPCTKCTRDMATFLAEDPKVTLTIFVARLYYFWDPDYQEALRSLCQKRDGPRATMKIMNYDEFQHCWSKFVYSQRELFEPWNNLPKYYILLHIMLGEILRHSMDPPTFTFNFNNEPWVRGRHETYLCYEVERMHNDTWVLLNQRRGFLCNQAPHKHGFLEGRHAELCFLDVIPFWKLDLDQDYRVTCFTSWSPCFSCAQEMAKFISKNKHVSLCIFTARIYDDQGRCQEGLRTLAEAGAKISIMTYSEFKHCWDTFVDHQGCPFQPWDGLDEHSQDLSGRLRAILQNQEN
In short: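 HeLa cells stably expressing Vif and A3G-eYFP, 700 cells/well, incubated overnight at 37 deg C, then exposed to compound overnight at 37 deg C. Inhibition of Vif-mediated degradation read as increased yellow fluorescence (Ex 488/Em 500-530) by laser-scanning cytometry.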

[2] = qHTS Assay for Identification of Small Molecule Agonists for Hypoxia Response Element Signaling Pathway (AID 914; active = well fitted activation curve with a large enough effect in the signal ratio, with a control signal flat, not every such curve was filed as active; the % refers to the signal ratio; note: % of control where 0% means no effect); conditions: ME-180 (cervical carcinoma) HRE-bla reporter, beta-lactamase ratio, CoCl2, 17 h; activation: stronger effect = higher value
In short: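 Positive modulation of EC50 CoCl2-induced hypoxia response element signaling is measured in ME-180 cells with a beta-lactamase reporter. Compounds are titrated, incubation runs 17 hours, and %Activity derives from the blue/green ratio.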

[3] = qHTS Assay for Identifying Gametocytocidal Compounds (AID 743244; active = well fitted curve in the direction sought with a large enough effect; an effect the other way counts as inactive or inconclusive; note: potency is the fitted concentration of half-maximal effect); conditions: P. falciparum 3D7 stage III-V gametocytes, alamarBlue, 72 h; max response: stronger effect = lower value
In short: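 Stage III–V gametocytes of P. falciparum 3D7 were seeded at 20,000 cells/well onto pre-dispensed compounds. After 72 h, 37 °C, 5% CO2, alamarBlue was added for another 24 h.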

[4] = qHTS profiling for inhibitors of Plasmodium falciparum (3D7) proliferation (AID 743322);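 note: infected erythrocytes exposed to compound for 72 h before lysis; 100% = DMSO vehicle wells and 0% = 0.29 µM artemisinin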; conditions: P. falciparum 3D7 proliferation; at 9.63 µM (top of the series)
In short: (§1)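 Erythrocytes infected with P. falciparum (0.3% parasitemia, 2.5% hematocrit) incubated with compounds 72 h at 37 C, 5% CO2. Lysis with saponin/Triton buffer containing SYBR Green I, overnight at room temperature in the dark; DNA fluorescence (485/535 nm) normalised to 0.29 uM artemisinin and DMSO.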

[5] = qHTS profiling for inhibitors of Plasmodium falciparum (DD2) proliferation (AID 743323); conditions: lower = more inhibition; at 9.63 µM (top of the series)
In short: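 Parasite proliferation measured via DNA-dye fluorescence, as uninfected erythrocytes lack DNA. Cultures at 0.3% parasitemia and 2.5% hematocrit incubated 72 h with compound; signal scaled between vehicle and 0.29 uM artemisinin wells.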

[6] = qHTS profiling for inhibitors of Plasmodium falciparum (HB3) proliferation (AID 743324; active = well fitted curve in the direction sought with a large enough effect; an effect the other way counts as inactive or inconclusive;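 note: 100% = DMSO vehicle wells and 0% = artemisinin-treated control wells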); conditions: Plasmodium falciparum HB3 blood-stage proliferation; at 9.63 µM (top of the series)
In short: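 P. falciparum HB3 grown in erythrocytes (0.3% parasitemia, 2.5% hematocrit final) with compound for 72 h at 37 C, 5% CO2. Parasite DNA detected by SYBR Green after saponin/triton lysis overnight; normalized to 0.29 uM artemisinin and DMSO.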

[7] = qHTS profiling of the MIPE4 collection as inhibitors of Plasmodium falciparum (3D7) proliferation (AID 743344);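 note: scaled between DMSO vehicle wells and 0.29 µM artemisinin as full inhibition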; conditions: P. falciparum 3D7 in erythrocytes, SYBR Green DNA fluorescence, 72 h; at 9.64 µM (top of the series)
In short: as §1

[8] = qHTS profiling of the MIPE4 collection as inhibitors of Plasmodium falciparum (DD2) proliferation (AID 743345); conditions: P. falciparum Dd2 in erythrocytes, SYBR Green DNA, 72 h; at 9.64 µM (top of the series)
In short: as §1

[9] = qHTS profiling of the MIPE4 collection as inhibitors of Plasmodium falciparum (DD2) proliferation (Rep 2) (AID 743346); conditions: P. falciparum Dd2 in erythrocytes, SYBR Green DNA, 72 h; at 9.64 µM (top of the series)
In short: as §1

[10] = qHTS profiling of the MIPE4 collection as inhibitors of Plasmodium falciparum (HB3) proliferation (AID 743347);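 note: plate controls were DMSO vehicle wells for no effect and artemisinin wells for full effect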; conditions: P. falciparum HB3 in erythrocytes, SYBR Green DNA, 72 h; at 9.64 µM (top of the series)
In short: as §1

[11] = target: Guanine nucleotide-binding protein G(i) subunit alpha-1 (Homo sapiens) (UniProt P63096); experiment: qHTS Assay for Inhibitors of RGS12 GoLoco Motif Activity (Green Fluorophore) (AID 879; active = well fitted curve in the direction sought with a large enough effect; an effect the other way counts as inactive or inconclusive;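 note: 0% = labeled peptide with Gαi1 and full inhibition = labeled peptide alone without protein; negative values mean loss of peptide binding seen as reduced polarization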); conditions: Galphai1/FITC-RGS12 GoLoco peptide, fluorescence polarization; series mostly up to 57.1 µM
Sequence of Guanine nucleotide-binding protein G(i) subunit alpha-1 (Homo sapiens) (P63096 whole entry, looked up): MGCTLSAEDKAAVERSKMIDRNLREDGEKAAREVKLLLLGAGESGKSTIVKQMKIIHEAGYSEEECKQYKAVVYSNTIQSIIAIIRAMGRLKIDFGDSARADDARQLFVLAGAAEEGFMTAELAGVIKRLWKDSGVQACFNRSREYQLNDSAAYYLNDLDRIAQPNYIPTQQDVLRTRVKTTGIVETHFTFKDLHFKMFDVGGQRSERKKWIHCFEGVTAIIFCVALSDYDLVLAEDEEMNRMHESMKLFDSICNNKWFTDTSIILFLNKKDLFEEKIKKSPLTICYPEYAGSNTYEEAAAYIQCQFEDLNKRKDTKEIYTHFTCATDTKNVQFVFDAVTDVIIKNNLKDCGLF
In short: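 Fluorescence polarization assay: 50 nM Gαi1 with 10 nM FITC-labeled RGS12 GoLoco peptide in 10 mM Tris pH 7.5, 150 mM NaCl, 0.1 mM GDP, 0.05% NP40, 10 min at room temperature with compound.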

[12] = qHTS Assay for Identification of Small Molecule Agonists for Thrombopoietin (TPO) Signaling Pathway (AID 917; active = well fitted curve in the direction sought with a large enough effect; an effect the other way counts as inactive or inconclusive; note: % is set by controls: 0 for no effect and ±100 for the full control effect); conditions: TPO signaling pathway reporter cells, agonist qHTS, stimulated with TPO at its EC50; series mostly up to 38.5 µM
In short: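 IL-3-dependent murine pro-B Ba/F3 cells, stably transfected with human TPO receptor and GpIIb-promoter luciferase, are incubated 24 hrs at 37 C with test compound and 26 pM TPO; luciferase signal is read after 10 min at room temperature.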

[13] = target: Muscarinic acetylcholine receptor M1 (Rattus norvegicus) (UniProt P08482); experiment: qHTS Assay for Antagonists of Acetylcholine Muscarinic M1 Receptor: Kinetic Measurement of Intracellular Calcium Response (AID 943; active = well fitted curve in the direction sought with a large enough effect; an effect the other way counts as inactive or inconclusive; note: nearly all actives have a fitted effect of over 75% in size); conditions: M1-expressing cells, kinetic intracellular calcium fluorescence; series mostly up to 35.3 µM
Sequence of Muscarinic acetylcholine receptor M1 (Rattus norvegicus) (P08482 whole entry, looked up): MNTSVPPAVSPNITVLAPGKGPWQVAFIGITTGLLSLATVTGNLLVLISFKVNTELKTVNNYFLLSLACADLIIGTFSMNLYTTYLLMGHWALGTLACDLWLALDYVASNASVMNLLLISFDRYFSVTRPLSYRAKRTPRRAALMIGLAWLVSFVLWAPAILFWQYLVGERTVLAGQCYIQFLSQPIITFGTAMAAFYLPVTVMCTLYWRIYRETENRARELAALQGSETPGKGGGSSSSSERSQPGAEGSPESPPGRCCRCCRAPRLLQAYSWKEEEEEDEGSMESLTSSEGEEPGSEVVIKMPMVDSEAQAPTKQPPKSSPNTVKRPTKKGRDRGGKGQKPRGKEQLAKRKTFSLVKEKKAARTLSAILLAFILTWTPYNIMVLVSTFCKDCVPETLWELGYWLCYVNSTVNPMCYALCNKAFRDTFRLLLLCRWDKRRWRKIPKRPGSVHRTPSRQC
In short: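 CHO cells expressing rat M1 receptor, Fluo-4 loaded, preincubated 10 min with compound, then stimulated with EC80 carbachol (100 nM final). Kinetic calcium fluorescence over 4 min; response taken as peak over basal signal.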

[14] = target: Muscarinic acetylcholine receptor M1 (Rattus norvegicus) (UniProt P08482); experiment: qHTS Assay for Antagonists of Acetylcholine Muscarinic M1 Receptor: Measurement of IP-One Response (AID 944; active = well fitted curve in the direction sought with a large enough effect; an effect the other way counts as inactive or inconclusive; note: nearly all actives have a fitted effect of over 75% in size); conditions: CHO-M1 cells, IP-One HTRF, antagonist mode; series mostly up to 46.1 µM
In short: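 CHO cells stably expressing rat M1, pretreated 10 min with compound, then stimulated 30 min with carbachol at EC80 (200 nM) in LiCl-containing buffer pH 7.4; IP1 accumulation read by HTRF competition (665/620 nm).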

[15] = target: Pyruvate kinase (Leishmania mexicana) (UniProt Q27686); experiment: qHTS Validation Assay for Inhibitors of Leishmania Mexicana Pyruvate Kinase (AID 945; active = well fitted curve in the direction sought with a large enough effect; an effect the other way counts as inactive or inconclusive;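 note: 0% = DMSO only neutral control wells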); conditions: purified L. mexicana pyruvate kinase, enzyme activity, E451W mutant enzyme; series mostly up to 57.5 µM
Sequence of Pyruvate kinase (Leishmania mexicana) (Q27686 2-499 E452W): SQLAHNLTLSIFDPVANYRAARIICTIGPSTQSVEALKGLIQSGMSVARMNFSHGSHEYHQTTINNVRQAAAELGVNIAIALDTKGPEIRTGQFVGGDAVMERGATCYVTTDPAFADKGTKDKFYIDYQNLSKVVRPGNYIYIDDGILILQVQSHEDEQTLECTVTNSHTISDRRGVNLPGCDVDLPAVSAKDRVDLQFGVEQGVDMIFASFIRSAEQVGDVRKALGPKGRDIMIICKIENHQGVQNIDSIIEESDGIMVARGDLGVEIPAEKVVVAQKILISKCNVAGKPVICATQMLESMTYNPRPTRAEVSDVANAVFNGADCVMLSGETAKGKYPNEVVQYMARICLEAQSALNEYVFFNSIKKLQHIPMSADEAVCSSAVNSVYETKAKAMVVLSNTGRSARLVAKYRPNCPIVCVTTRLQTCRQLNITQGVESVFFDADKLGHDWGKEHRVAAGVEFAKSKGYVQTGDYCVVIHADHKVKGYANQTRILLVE
In short: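 qHTS eight-point titrations against 0.2 nM LmPYK (E451W) in imidazole buffer pH 7.2 with 0.5 mM PEP, 0.1 mM ADP; 1 h, room temperature. Readout: PKLight luminescence, normalized to neutral DMSO wells.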

[16] = target: Pyruvate kinase PKM (Homo sapiens) (UniProt P14618); experiment: qHTS Assay for Activators of Human Muscle Pyruvate Kinase (AID 954; active = well fitted curve in the direction sought with a large enough effect, not every such curve was filed as active;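 note: 0% = uninhibited enzyme and -100% = no enzyme or full thiadiazolimine inhibition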); conditions: purified human muscle pyruvate kinase, luciferase-coupled luminescence, 1 h; series mostly up to 57.5 µM
Sequence of Pyruvate kinase PKM (Homo sapiens) (P14618 whole entry, looked up): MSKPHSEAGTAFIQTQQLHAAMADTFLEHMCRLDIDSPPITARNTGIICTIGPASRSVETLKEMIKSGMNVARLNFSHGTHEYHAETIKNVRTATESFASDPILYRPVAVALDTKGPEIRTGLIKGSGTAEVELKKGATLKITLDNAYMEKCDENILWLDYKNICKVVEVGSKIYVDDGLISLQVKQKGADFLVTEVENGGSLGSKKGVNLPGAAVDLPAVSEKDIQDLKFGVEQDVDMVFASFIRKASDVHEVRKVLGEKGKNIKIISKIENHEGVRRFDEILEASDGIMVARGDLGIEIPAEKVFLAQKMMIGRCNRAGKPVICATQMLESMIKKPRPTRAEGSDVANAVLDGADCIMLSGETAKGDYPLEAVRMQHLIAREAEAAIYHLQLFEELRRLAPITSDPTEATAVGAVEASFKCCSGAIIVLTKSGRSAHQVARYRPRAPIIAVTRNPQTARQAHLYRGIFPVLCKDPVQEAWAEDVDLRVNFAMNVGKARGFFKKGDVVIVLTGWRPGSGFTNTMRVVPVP
In short: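 Enzyme was run at intermediate activity so both inhibitors and activators could be detected. ATP formed from ADP and PEP by 0.1 nM human PKM2 during a 1 h room-temperature incubation was quantified by coupled luciferase luminescence.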

[17] = target: Alpha-galactosidase A (Homo sapiens) (UniProt P06280); experiment: Counterscreen for Glucocerebrosidase Inhibitors: qHTS Assay for Human alpha-Galactosidase at pH 4.5 (AID 992; active = well fitted curve in the direction sought with a large enough effect; an effect the other way counts as inactive or inconclusive; note: 0% is about no effect); conditions: purified enzyme, fluorogenic substrate; series mostly up to 76.9 µM
Sequence of Alpha-galactosidase A (Homo sapiens) (P06280 whole entry, looked up): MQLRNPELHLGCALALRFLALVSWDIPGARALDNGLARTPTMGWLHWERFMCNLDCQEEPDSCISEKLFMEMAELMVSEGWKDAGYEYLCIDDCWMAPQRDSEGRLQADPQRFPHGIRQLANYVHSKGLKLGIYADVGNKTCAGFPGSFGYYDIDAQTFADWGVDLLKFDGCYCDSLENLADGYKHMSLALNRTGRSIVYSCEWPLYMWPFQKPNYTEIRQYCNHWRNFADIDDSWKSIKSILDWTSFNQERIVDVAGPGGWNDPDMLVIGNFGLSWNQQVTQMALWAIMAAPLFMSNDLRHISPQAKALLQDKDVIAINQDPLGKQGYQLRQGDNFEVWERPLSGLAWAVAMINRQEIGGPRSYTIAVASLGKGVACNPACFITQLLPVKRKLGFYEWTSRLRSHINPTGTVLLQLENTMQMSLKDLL
In short: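 Read-out is 4-methylumbelliferone fluorescence (365 nm excitation, 440 nm emission) after a pH 10 NaOH/glycine stop. Reactions held 2 nM enzyme and 80 uM substrate at pH 4.5 for 20 min at room temperature.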

[18] = target: alpha-glucosidase (Oryza sativa, rice) (UniProt Q653V4); experiment: Counterscreen for Glucocerebrosidase Inhibitors: qHTS Assay for Rice alpha-Glucosidase at pH 5.0 (AID 997; active = well fitted curve in the direction sought with a large enough effect; an effect the other way counts as inactive or inconclusive;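 note: 0% = full activity with enzyme and -100% = basal without enzyme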); conditions: rice alpha-glucosidase enzyme activity; series mostly up to 76.9 µM
In short: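 Rice alpha-glucosidase (4 nM final) with 400 uM 4-methylumbelliferyl-alpha-D-glucopyranoside in citrate buffer pH 5.0, 20 min at room temperature, stopped at pH 10; fluorescence 365/440 nm, compounds 0.7 nM–77 uM, AC50 from Hill fits.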

[19] = target: Cytochrome P450 1A2 (Homo sapiens) (UniProt P05177); experiment: p450-cyp1a2 (AID 410; calls by dose curve; note: potency is the fitted concentration of half-maximal effect); conditions: recombinant CYP1A2, luciferin-ME demethylation, luminescence; series mostly up to 25.6 µM
Sequence of Cytochrome P450 1A2 (Homo sapiens) (P05177 whole entry, looked up): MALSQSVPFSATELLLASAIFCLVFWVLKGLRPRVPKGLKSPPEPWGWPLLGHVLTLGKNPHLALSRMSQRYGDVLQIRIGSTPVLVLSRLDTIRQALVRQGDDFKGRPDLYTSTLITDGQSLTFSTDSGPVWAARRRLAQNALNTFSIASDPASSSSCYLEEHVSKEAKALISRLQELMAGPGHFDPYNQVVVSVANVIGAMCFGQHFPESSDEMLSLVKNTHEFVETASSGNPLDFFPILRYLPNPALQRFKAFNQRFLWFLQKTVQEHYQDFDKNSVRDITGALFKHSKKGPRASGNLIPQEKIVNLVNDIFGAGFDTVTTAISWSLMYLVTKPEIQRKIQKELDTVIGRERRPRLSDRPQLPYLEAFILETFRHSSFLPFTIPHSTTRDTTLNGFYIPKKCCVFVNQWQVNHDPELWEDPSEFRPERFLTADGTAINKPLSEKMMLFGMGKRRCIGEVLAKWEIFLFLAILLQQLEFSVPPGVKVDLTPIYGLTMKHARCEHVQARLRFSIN
In short: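 20nM CYP1A2 with 100uM Luciferin-ME (at Km) in 100mM KPO4; compound preincubated 10 min, NADPH regeneration added, 60 min at room temperature. Luciferin quantified by luminescence after detection reagent; normalized to 57 uM furafylline.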

SMILES: Cc1ccc2c(c1)c1c3n2CCN[C@H]3CCC1
- outcome [1]: inactive

SMILES: Cc1ncc([N+](=O)[O-])n1C[C@H](O)CCl
- activation [2]: -4.65% (inactive)

SMILES: CC[C@H]1NC(=O)c2cc(S(N)(=O)=O)c(Cl)cc2N1
- activation [2]: 3.52% (inactive)

SMILES: O[C@H](c1cc(C(F)(F)F)nc2c(C(F)(F)F)cccc12)[C@H]1CCCCN1
- Potency [3]: 0.0894 µM (active)
- remaining parasite growth % (stronger effect = lower value) [4]: -0.0865%
- activity, percent of control [5]: 1.34%
- remaining proliferation (% of control), lower = more inhibition [6]: 0.677%
- parasite growth, % of DMSO control [7]: 8.08%
- parasite growth remaining, % of DMSO control (lower = more inhibition) [8]: 8.4%
- parasite growth, % of control (lower = inhibition) [9]: 18.7%
- growth, % of control [10]: 4.87%

SMILES: CC[C@H](C)[C@H](N)C1=N[C@H](C(=O)N[C@@H](CC(C)C)C(=O)N[C@@H](CCC(=O)O)C(=O)N[C@@H](C(=O)N[C@H]2CCCCNC(=O)[C@@H](CC(N)=O)NC(=O)[C@@H](CC(=O)O)NC(=O)[C@@H](Cc3cnc[nH]3)NC(=O)[C@@H](Cc3ccccc3)NC(=O)[C@@H]([C@@H](C)CC)NC(=O)[C@@H](CCCN)NC2=O)[C@@H](C)CC)CS1 ({Ileψ(thiazoline)Cys}-LE[d(aIle)]K[dOrn][d(aIle)][dF][dH][dD][dN]; lactam 4-C)
- activation [2]: -5.24% (inactive)

SMILES: CC(=O)/C(C)=N\O
- outcome [11]: inactive
- outcome [12]: inactive
- outcome [13]: inactive
- outcome [14]: inactive
- outcome [15]: inactive
- outcome [16]: inactive
- outcome [17]: inactive
- outcome [18]: inactive
- outcome [1]: inactive

SMILES: CO[C@H]1C=CO[C@]2(C)Oc3c(C)c(O)c4c(O)c(c5c(c4c3C2=O)NC2(CCN(CC(C)C)CC2)N=5)=NC(=O)C(C)=CC=C[C@@H](C)[C@@H](O)[C@@H](C)[C@@H](O)[C@@H](C)[C@@H](OC(C)=O)[C@@H]1C
- parasite growth, % of DMSO control [7]: 68.3%
- parasite growth remaining, % of DMSO control (lower = more inhibition) [8]: 68.3%
- parasite growth, % of control (lower = inhibition) [9]: 36%
- growth, % of control [10]: 93.1%

SMILES: C[C@H](N[C@@H](C)COc1ccccc1)[C@H](O)c1ccc(O)cc1
- Potency [19]: 5.01 µM (active)

SMILES: CO[C@]1(NC(=O)[C@H](C(=O)O)c2ccc(O)cc2)C(=O)N2C(C(=O)O)=C(CSc3nnnn3C)CO[C@H]21
- Potency [19]: inactive

SMILES: C[C@@]12C=CC(=O)C=C1CC[C@H]1[C@H]3CC[C@](O)(C(=O)CO)[C@]3(C)CC(=O)[C@@H]12
- activation [2]: -13.5% (inactive)

SMILES: CCOC(=O)Oc1c(OC)cc(C(=O)O[C@H]2C[C@H]3CN4CCc5c([nH]c6cc(OC)ccc56)[C@@H]4C[C@H]3[C@@H](C(=O)OC)[C@@H]2OC)cc1OC
- Potency [19]: inactive

SMILES: CO[C@@H]1C=CO[C@]2(C)Oc3c(C)c(O)c4c(O)c(c(C=NN5CCN(C)CC5)c(O)c4c3C2=O)NC(=O)C(C)=CC=C[C@H](C)[C@H](O)[C@H](C)[C@H](O)[C@H](C)[C@H](OC(C)=O)[C@H]1C
- remaining parasite growth % (stronger effect = lower value) [4]: 5.75%
- activity, percent of control [5]: 4.21%
- parasite growth, % of DMSO control [7]: 5.98%
- parasite growth remaining, % of DMSO control (lower = more inhibition) [8]: 11.9%
- parasite growth, % of control (lower = inhibition) [9]: 22.5%
- growth, % of control [10]: 5.71%

SMILES: CS(=O)(=O)Nc1cccc(-c2nc(Nc3ccccc3)c3ccccc3n2)c1
- activation [2]: 6.74% (inactive)

SMILES: Nc1ncnc2c1ncn2[C@@H]1O[C@H](COP(=O)(O)O)[C@@H](O)[C@@H]1O
- Potency [19]: inactive

SMILES: Cc1ccnc(N)c1
- Potency [19]: inactive
- outcome [1]: inactive

SMILES: Clc1ccc(CC[C@H](Cn2ccnc2)Sc2c(Cl)cccc2Cl)cc1
- Potency [19]: 3.98 µM (active)
